Rhodamine autofl = rhodamine region autofluorescence | Rhodamine-region fluorescence, 547/598 nm, Tris buffer; active compounds read high | max dye-equivalent concentration, M | 59,000 tested, 0.05% active | AID 594; in the data active = max dye-equivalent concentration above about 11 nM; inconclusive = between about 1.1 nM and that limit
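A six-point rhodamine series on each plate calibrates the signal. Compounds sit in 100 mM Tris (pH 8.0) for 15 min at ambient temperature before imaging through 547 nm/598 nm filters.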
A647 fluor = A647 region autofluorescence. Compound fluorescence, A647 channel (570/671 nm), Tris buffer. AID 592. max dye-equivalent concentration, M. 59,000 tested, under 10 active;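 also: values scaled relative to a standard on each plate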
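Tris 100 mM pH 8.0; cpd + A647 stds pin-transferred; 15 min RT; CCD imager, ex 570/em 671. Output = A647-equivalent conc. per cpd conc.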
Resorufin autofl = compound fluoresces in the resorufin spectral region. AID 588. 59,000 tested, 0.04% active. max dye-equivalent concentration, M. Compound fluorescence, resorufin region 547/598 nm, buffer; active compounds read high
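Read-out: intrinsic compound fluorescence at ex 547/em 598 nm after 15 min at RT in pH 8.0 Tris (100 mM). Values expressed as resorufin-equivalent concentration from per-plate standard series.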
Fluorescein autfl = fluorescein region autofluorescence; Compound autofluorescence, 480/540 nm, fluorescein-equivalent; active compounds read high; max fluorescein-equivalent concentration, M; 59,000 tested, 0.91% active; in the data active = max fluorescein-equivalent concentration above about 10 nM; inconclusive = between about 1.1 nM and that limit
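Compounds were pin-transferred into 100 mM Tris buffer, pH 8.0, and incubated 15 min at room temperature. Fluorescence was read at 480 nm excitation/540 nm emission. Signals were normalized to an on-plate six-point fluorescein standard curve as dye-equivalent concentration.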
A488 autofl = compound fluoresces in the A488 spectral region | compound autofluorescence, A488 spectral region, dye equivalency; Compound Type: qHTS ECL - MLSMR | AID 591 | 59,000 tested, 0.1% active | max dye equivalency, M
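Read-out: relative fluorescence at 480/540 nm, expressed as Alexa 488 dye-equivalent concentration from a six-point A488 standard included per plate. Conditions: 100 mM Tris, pH 8.0; 15 min incubation, room temperature.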
TexasRed autofl = compound fluoresces in the Texas Red spectral region; Compound fluorescence, Texas Red channel, 547/618 nm; active compounds read high; max dye-equivalent concentration, M; 59,000 tested, 0.06% active; AID 587; in the data active = max dye-equivalent concentration above about 10 nM; inconclusive = between about 1.1 nM and that limit
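Spectral interference profiling: each compound concentration's relative fluorescence, read with a 547 nm excitation and 618 nm emission filter pair, was normalized to a per-plate Texas Red standard curve.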
An asterisk follows results filed as active; i = inactive; ? = inconclusive; ! = a repeat was not active. Rows were chosen to be rich in hits. Some 0.9% of all compounds tested hit in one or more screens of this group. Unless noted, no rule for the calls is given here.

SMILES	Rhodamine autofl	A647 fluor	Resorufin autofl	Fluorescein autfl	A488 autofl	TexasRed autofl
CC[C@@H](CO)NC(=O)[C@@H]1C=C2c3cccc4c3c(cn4C)C[C@H]2N(C)C1	i	1e-09	i	4.8e-08M*	?	i
CC[C@H]1[C@@H]2C[C@@H]3[C@@H]4N(C)c5ccccc5[C@@]45C[C@@H]([C@H]2[C@@H]5O)N3[C@@H]1O	i	1e-09	i	i	i	i
CC(C)[C@@]1(NC(=O)[C@@H]2C=C3c4cccc5[nH]cc(c45)C[C@@H]3N(C)C2)O[C@]2(O)[C@H]3CCCN3C(=O)[C@H](Cc3ccccc3)N2C1=O	i	1.7e-09	i	2.9e-08M*	?	i
C[C@H]1CC[C@]2(NC1)O[C@@H]1C[C@@H]3[C@@H]4CC=C5C[C@H](O)CC[C@@]5(C)[C@H]4CC[C@@]3(C)[C@H]1[C@@H]2C	i	1e-09	i	i	i	i
COc1cccc2c1C(=O)c1c(O)c3c(c(O)c1C2=O)C[C@](O)(/C(C)=N\O)C[C@@H]3O[C@H]1C[C@H](N)[C@@H](O)[C@H](C)O1	3e-08M*	1e-09	1.7e-08M*	7.6e-08M*	?	1.9e-08M*
CC(C)[C@@]1(NC(=O)[C@H]2C[C@H]3c4cccc5[nH]cc(c45)C[C@@H]3N(C)C2)O[C@]2(O)[C@H]3CCCN3C(=O)[C@H](Cc3ccccc3)N2C1=O	i	2.5e-08	i	?	i	i
CC(C)[C@H]1C(=O)N2CCC[C@H]2[C@]2(O)O[C@](NC(=O)[C@@H]3C=C4c5cccc6[nH]cc(c56)C[C@H]4N(C)C3)(C(C)C)C(=O)N12	i	1e-09	i	5.3e-08M*	?	i
C[C@H]1CC[C@@H]2[C@@H](C)C(=O)O[C@H]3O[C@@]4(C)CC[C@@H]1[C@]32OO4	i	8.6e-09	i	i	i	i
C[C@@H]1O[C@H](O[C@H]2C[C@@H](O)[C@]3(CO)[C@H]4[C@H](O)C[C@]5(C)[C@@H](C6=CC(=O)OC6)CC[C@@]5(O)[C@H]4CC[C@]3(O)C2)[C@@H](O)[C@H](O)[C@H]1O	i	1.9e-08	i	i	i	i
CC[C@@H]1CN2CC[C@@H]1C[C@H]2[C@@H](O)c1ccnc2ccc(OC)cc12	i	6.9e-09	i	i	i	i
N[C@@H](Cc1cc(O)c(O)cc1O)C(=O)O	i	5.5e-09	i	i	i	i
COc1cc2c(cc1OC)[C@]13CCN4CC5=CCO[C@@H]6CC(=O)N2[C@@H]1[C@H]6[C@@H]5C[C@H]43	i	1.5e-08	i	?	i	i
Cn1c(=O)c2nncnc2n(C)c1=O	i	6.9e-09	i	1.1e-08M*	i	i
CCOC(=O)c1ccc(NC(=O)c2c(O)[nH]c(=O)[nH]c2=O)cc1	?	1e-09	i	4.1e-05M*	2.3e-06M*	?
CC(C)OC(=O)c1c(N)n(Cc2ccco2)c2nc3ccccc3nc12	i	3.5e-08	i	3.6e-08M*	?	i
CC[C@H](CO)NC(=O)[C@H]1C=C2c3cccc4[nH]cc(c34)C[C@H]2N(C)C1	i	1e-09	i	?	i	i
CC(C)[C@@]1(NC(=O)[C@@H]2C=C3c4cccc5[nH]cc(c45)C[C@H]3N(C)C2)O[C@@]2(O)[C@@H]3CCCN3C(=O)[C@H](Cc3ccccc3)N2C1=O	i	1e-09	i	3.8e-08M*	?	i
COc1ccc(Cn2c(N)c(C(=O)NCc3ccco3)c3nc4ccccc4nc32)cc1OC	i	1.4e-08	i	?	i	i
CN1C[C@H](C(=O)N[C@@]2(C)O[C@@]3(O)[C@H]4CCCN4C(=O)[C@@H](Cc4ccccc4)N3C2=O)C=C2c3cccc4[nH]cc(c34)C[C@@H]21	i	3.1e-08	i	1.8e-08M*	i	i
N[C@H](Cc1ccc2oc3cc(=O)c4ccccc4c-3nc2c1)C(=O)O	1.2e-08M*	1.1e-08	?	8.5e-07M*	3.9e-08M*	4.7e-08M*
N[C@@H](Cc1cc(Br)c(O)c(Br)c1)C(=O)O	i	1e-09	i	i	i	i
N#C/C(=C\c1ccc(O)c(O)c1)C(N)=S	i	1e-08	i	2.5e-08M*	i	?
O=C(O)c1ccccc1-c1c2cc(Br)c(=O)cc-2oc2[c]([Hg])c(O)c(Br)cc12	3.8e-07M*	2.8e-08	2.9e-07M*	1.7e-05M*	7.8e-07M*	1.5e-08M*
CCCCCCCCCCCCCC(=O)O[C@H]1[C@@H](C)[C@@]2(O)[C@@H](C=C(CO)C[C@]3(O)C(=O)C(C)=C[C@@H]23)C2C(C)(C)[C@]21OC(C)=O (stereo not given in full)	i	1e-09	i	i	i	i

High-throughput results deposited in PubChem by National Center for Advancing Translational Sciences (NCATS).
